For some of these results: Results with a measured potency or affinity are listed apart. Active and inactive are the calls of the source. Unless noted, no rule for the calls is given here.
Key:
[1] = antimalarial activity against Dd2 strain (AID 2302;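 active = growth inhibition above 50% at the single 2 µM test dose, taken to imply half-maximal potency below 2 µM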;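 also: 0% = DMSO untreated growth and 100% = chloroquine plus artemisinin killed control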); details: P. falciparum Dd2 in RBCs, LDH growth readout, 72 h; at 2 µM; active compounds read high
[2] = human hepatoma cell viability loss – ATP luminescence, cytotoxicity control for P. falciparum antimalarial project, primary screen (AID 2303;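 active = inhibition above 50%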;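 also: 0% = DMSO wells and 100% = digitonin-killed cells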); details: HepG2 viability, 24-48 h, at 10 µM, active compounds read high
[3] = target: L-lactate dehydrogenase (Plasmodium falciparum (isolate CDC / Honduras)) (UniProt Q27743); experiment: PfLDH activity inhibition – cell lysate, 3D7 strain, counter-screen for P. falciparum growth inhibition project (AID 2304);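 also: 0% = vehicle and 100% = reference inhibitor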; details: P. falciparum 3D7 crude extract, LDH APAD/NBT absorbance; at 2 µM; active compounds read high
L-lactate dehydrogenase (Plasmodium falciparum (isolate CDC / Honduras)), sequence (Q27743 whole entry, looked up): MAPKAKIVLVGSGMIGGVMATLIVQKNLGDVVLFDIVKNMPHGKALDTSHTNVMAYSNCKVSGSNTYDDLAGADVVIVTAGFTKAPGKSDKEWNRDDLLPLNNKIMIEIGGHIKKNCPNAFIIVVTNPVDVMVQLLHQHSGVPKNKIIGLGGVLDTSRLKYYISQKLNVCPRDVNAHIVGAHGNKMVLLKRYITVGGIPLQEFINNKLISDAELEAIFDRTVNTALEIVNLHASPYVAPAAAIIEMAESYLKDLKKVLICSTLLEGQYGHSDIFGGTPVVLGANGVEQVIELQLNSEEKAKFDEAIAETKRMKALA

[4] = inhibition of 3D7 malaria parasite growth – strain 3D7 (AID 2306);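 also: 0% = DMSO wells and 100% = chloroquine plus artemisinin control wells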; details: P. falciparum 3D7 erythrocytic growth, LDH absorbance, 72 h; at 2 µM; active compounds read high
[5] = target: Calcium-dependent protein kinase 1 (Plasmodium falciparum (isolate 3D7)) (UniProt P62344); experiment: PfCDPK1 kinase inhibitors, biochemical, TCAMS library (AID 1159585; cut-off not given, nearly all actives have IC50 up to about 0.98 µM;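 also: inhibitors leave more ATP so luminescence rises with inhibition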); details: recombinant PfCDPK1, Kinase-Glo ATP depletion luminescence
Calcium-dependent protein kinase 1 (Plasmodium falciparum (isolate 3D7)), sequence (P62344 whole entry, looked up): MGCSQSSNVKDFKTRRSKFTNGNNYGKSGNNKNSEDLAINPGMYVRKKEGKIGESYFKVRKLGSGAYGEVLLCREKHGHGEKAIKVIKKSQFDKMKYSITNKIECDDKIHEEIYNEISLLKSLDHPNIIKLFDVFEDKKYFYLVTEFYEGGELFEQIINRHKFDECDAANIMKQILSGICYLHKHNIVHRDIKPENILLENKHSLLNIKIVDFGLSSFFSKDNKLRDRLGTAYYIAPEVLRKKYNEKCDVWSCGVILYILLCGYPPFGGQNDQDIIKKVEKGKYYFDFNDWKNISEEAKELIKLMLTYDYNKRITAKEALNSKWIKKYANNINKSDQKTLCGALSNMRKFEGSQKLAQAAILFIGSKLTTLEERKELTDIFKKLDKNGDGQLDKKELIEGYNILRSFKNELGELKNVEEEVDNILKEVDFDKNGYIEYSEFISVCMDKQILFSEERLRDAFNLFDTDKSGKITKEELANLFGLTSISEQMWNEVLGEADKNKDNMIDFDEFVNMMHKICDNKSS

[6] = target: Plasmodium falciparum protein kinase 6 (PK6, PF3D7_1337100) (UniProt Q8IDW1); experiment: PfPK6 kinase inhibitors, biochemical, TCAMS library (AID 1159586); details: recombinant PfPK6, Kinase-Glo ATP depletion luminescence
Plasmodium falciparum protein kinase 6 (PK6, PF3D7_1337100), sequence (Q8IDW1 1-305): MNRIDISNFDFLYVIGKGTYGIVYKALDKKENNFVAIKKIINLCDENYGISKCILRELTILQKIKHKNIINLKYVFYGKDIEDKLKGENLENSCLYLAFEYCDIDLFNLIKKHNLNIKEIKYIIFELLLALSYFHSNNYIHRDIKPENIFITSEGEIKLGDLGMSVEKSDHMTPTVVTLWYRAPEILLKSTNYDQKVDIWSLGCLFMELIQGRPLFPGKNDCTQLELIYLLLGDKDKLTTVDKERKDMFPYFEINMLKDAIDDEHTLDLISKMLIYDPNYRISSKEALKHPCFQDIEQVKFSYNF

[7] = target: Protein kinase 7 (PK7), Plasmodium falciparum 3D7 (PF3D7_0213400) (UniProt Q7YTF7); experiment: inhibition of Plasmodium PK7 catalytic activity – biochemical, TCAMS antimalarial set, Kinase-Glo luminescence (AID 1159587); details: recombinant PfPK7, Kinase-Glo ATP depletion luminescence
Protein kinase 7 (PK7), Plasmodium falciparum 3D7 (PF3D7_0213400), sequence (Q7YTF7 1-343): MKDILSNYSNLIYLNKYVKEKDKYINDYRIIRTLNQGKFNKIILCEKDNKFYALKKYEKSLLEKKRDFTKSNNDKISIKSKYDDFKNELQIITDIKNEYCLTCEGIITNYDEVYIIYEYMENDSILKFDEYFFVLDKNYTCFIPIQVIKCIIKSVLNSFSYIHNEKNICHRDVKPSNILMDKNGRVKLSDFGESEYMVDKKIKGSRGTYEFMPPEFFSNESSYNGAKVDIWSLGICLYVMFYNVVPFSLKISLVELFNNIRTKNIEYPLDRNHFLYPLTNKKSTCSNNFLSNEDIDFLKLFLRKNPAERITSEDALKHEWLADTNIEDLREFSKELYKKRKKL

[8] = target: Calcium-dependent protein kinase 4 (Plasmodium falciparum (isolate 3D7)) (UniProt Q8IBS5); experiment: PfCDPK4 kinase inhibitors, biochemical, TCAMS library (AID 1159588; cut-off not given, nearly all actives have IC50 up to about 0.91 µM); details: recombinant PfCDPK4, Kinase-Glo ATP depletion luminescence
Calcium-dependent protein kinase 4 (Plasmodium falciparum (isolate 3D7)), sequence (Q8IBS5 whole entry, looked up): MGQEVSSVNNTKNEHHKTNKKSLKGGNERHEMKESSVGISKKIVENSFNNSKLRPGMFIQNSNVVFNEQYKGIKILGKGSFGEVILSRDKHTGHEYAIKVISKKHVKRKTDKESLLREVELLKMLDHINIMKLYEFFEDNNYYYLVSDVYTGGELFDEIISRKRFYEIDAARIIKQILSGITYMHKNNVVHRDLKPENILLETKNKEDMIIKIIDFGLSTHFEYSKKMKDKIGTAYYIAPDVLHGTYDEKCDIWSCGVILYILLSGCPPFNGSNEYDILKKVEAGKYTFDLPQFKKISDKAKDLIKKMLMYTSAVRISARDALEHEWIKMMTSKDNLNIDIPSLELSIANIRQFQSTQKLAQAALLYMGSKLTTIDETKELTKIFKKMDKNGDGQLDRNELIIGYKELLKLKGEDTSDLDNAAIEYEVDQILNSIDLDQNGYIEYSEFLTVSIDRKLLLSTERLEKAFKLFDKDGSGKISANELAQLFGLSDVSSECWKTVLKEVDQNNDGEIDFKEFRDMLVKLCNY

CC1(CCCCN2CCC(c3c[nH]c4cnccc34)CC2)C(=O)Nc2cccc(Cl)c21 (stereo not given)
active: growth inhibition [4] 100%
inactive: growth inhibition [1] -1% | inhibition [2] 26% | inhibition [3] 0% | outcome [5] | outcome [6] | outcome [7] | outcome [8]

CC(=O)Nc1ccc(C(=O)Nc2cccc(-c3ccc(-c4nc5ccccc5[nH]4)cc3)c2)cn1
active: growth inhibition [1] 93% | growth inhibition [4] 100%
inactive: inhibition [2] 12% | inhibition [3] 0% | outcome [5] | outcome [6] | outcome [7] | outcome [8]

CCC(C)c1ccc(NC(=O)C(C)c2ccc([N+](=O)[O-])cc2)cc1 (stereo not given)
active: growth inhibition [1] 100% | growth inhibition [4] 101%
inactive: inhibition [2] 14% | inhibition [3] -3% | outcome [5] | outcome [6] | outcome [7] | outcome [8]

CCN1CCN(c2ccc(Nc3c4ccccc4nc4ccccc34)cc2)CC1
active: growth inhibition [1] 100% | growth inhibition [4] 99%
inactive: inhibition [2] 24% | inhibition [3] -2% | outcome [5] | outcome [6] | outcome [7] | outcome [8]

CC(C)CC1c2[nH]c3ccccc3c2CCN1C(=O)CCc1ccccc1 (stereo not given)
active: growth inhibition [1] 82% | growth inhibition [4] 92%
inactive: inhibition [2] -13% | inhibition [3] -2% | outcome [5] | outcome [6] | outcome [7] | outcome [8]

O=C(Nc1cccc(-c2csc(-c3ccccc3)n2)c1)c1cccs1
active: growth inhibition [1] 71% | growth inhibition [4] 89%
inactive: inhibition [2] 0% | inhibition [3] 2% | outcome [5] | outcome [6] | outcome [7] | outcome [8]

CCCCN1CC[C@@H](CCC(O)c2cc(OCCC)nc3ccc(OC)cc23)[C@@H](CC)C1 (stereo not given in full)
inactive: inhibition [2] 23% | inhibition [3] -4% | outcome [5] | outcome [6] | outcome [7] | outcome [8]
active: growth inhibition [1] 99% | growth inhibition [4] 100%

Cc1cccc2[nH]c(-c3cccc(-c4cccc(NC(=O)CCc5cnc[nH]5)c4)c3)nc12
active: growth inhibition [1] 86% | growth inhibition [4] 102%
inactive: inhibition [2] 16% | inhibition [3] 0% | outcome [5] | outcome [6] | outcome [7] | outcome [8]

N#Cc1cccc(Nc2nccc(NCC(O)c3ccccc3C(F)(F)F)n2)c1 (stereo not given)
active: growth inhibition [4] 98%
inactive: growth inhibition [1] 39% | inhibition [2] 36% | inhibition [3] 3% | outcome [5] | outcome [6] | outcome [7] | outcome [8]

CC(C)CNC(=O)CN1C(=O)C(c2ccccc2)(c2ccccc2)N=C1N
inactive: growth inhibition [1] 46% | inhibition [2] 15% | inhibition [3] -1% | outcome [5] | outcome [6] | outcome [7] | outcome [8]
active: growth inhibition [4] 94%

O=C(Nc1ccc(-c2ccc(-c3nc4ccc(C(F)(F)F)cc4[nH]3)s2)cc1)c1ccoc1
active: growth inhibition [1] 54% | growth inhibition [4] 94%
inactive: inhibition [2] 9% | inhibition [3] 3% | outcome [5] | outcome [6] | outcome [7] | outcome [8]

Cc1cccc2[nH]c(-c3ccc(-c4ccc(CN5CCCC(O)C5)cc4)s3)nc12 (stereo not given)
inactive: growth inhibition [1] 29% | inhibition [2] 38% | inhibition [3] -1% | outcome [5] | outcome [6] | outcome [7] | outcome [8]
active: growth inhibition [4] 101%

CS(=O)(=O)Nc1ccc(-c2cnc3[nH]cc(-c4ccc(C(=O)O)cc4)c3c2)cc1
inactive: growth inhibition [1] 45% | inhibition [2] -15% | inhibition [3] -1% | outcome [5] | outcome [6] | outcome [7] | outcome [8]
active: growth inhibition [4] 95%

COc1cc(C(=O)NC2CC(C)(C)N(C)C(C)(C)C2)ccc1-c1nc2cc(Cl)c(Cl)cc2[nH]1
inactive: inhibition [3] 5% | outcome [5] | outcome [6] | outcome [7] | outcome [8]
active: growth inhibition [1] 99% | inhibition [2] 69% | growth inhibition [4] 100%

O=C(Nc1ccc(SC(F)(F)F)cc1)Nc1ccnc2ccccc12
inactive: growth inhibition [1] 42% | inhibition [2] 26% | inhibition [3] -2% | outcome [5] | outcome [6] | outcome [7] | outcome [8]
active: growth inhibition [4] 95%

CCOC(=O)C(NC(=O)Cc1ccccc1)C(C)C (stereo not given)
active: growth inhibition [1] 98% | growth inhibition [4] 96%
inactive: inhibition [2] 39% | inhibition [3] 4% | outcome [5] | outcome [6] | outcome [7] | outcome [8]

Cc1cc2nc(-c3ccc(C(=O)NC4CCN(Cc5ccccc5)CC4)s3)[nH]c2cc1C
active: growth inhibition [1] 82% | growth inhibition [4] 99%
inactive: inhibition [2] 33% | inhibition [3] 1% | outcome [5] | outcome [6] | outcome [7] | outcome [8]

O=C(Nc1ccc(Cl)cc1)c1cccc(CN2CCCN(Cc3cccc(O)c3)CC2)c1
active: growth inhibition [4] 98%
inactive: growth inhibition [1] 43% | inhibition [2] 14% | inhibition [3] 3% | outcome [5] | outcome [6] | outcome [7] | outcome [8]

Cc1cc(N[C@@H](CC(C)C)C(=O)NCCc2ccccc2)nc(Nc2ccccc2)n1
active: growth inhibition [4] 100%
inactive: growth inhibition [1] 38% | inhibition [2] 1% | inhibition [3] 1% | outcome [5] | outcome [6] | outcome [7] | outcome [8]

CC(C)(C)NCCN(Cc1ccc(-c2ccc(C(F)(F)F)cc2)cc1)C(=O)Cn1c(SCc2ccc(F)cc2)nc(=O)c2c1CCC2
inactive: inhibition [3] 0% | outcome [5] | outcome [6] | outcome [7] | outcome [8]
active: growth inhibition [1] 84% | inhibition [2] 64% | growth inhibition [4] 97%

— PubChem BioAssay
